Data: PubChem BioAssay (NCI)
The panel holds about 79,000 compounds, 15% with a hit somewhere; the sample as a whole holds those more often. A number with no mark means an inactive call. The source made the active and inactive calls. No stated cut-off is given here; in the data, active means growth inhibition above about 70%; inactive means the rest.

What was measured:
[1] = NCI Yeast Anticancer Drug Screen. Data for the rad50 strain (AID 155);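 further: 0% = growth of vehicle-only cultures of the same strain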; details: S. cerevisiae rad50 strain growth inhibition, active compounds read high
Procedure, shortened: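 DNA repair mutant yeast, compound exposure, growth read-out; inhibition is taken relative to vehicle.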

[2] = NCI Yeast Anticancer Drug Screen. Data for the mec2-1 strain (AID 157); details: S. cerevisiae mec2-1 strain, active compounds read high
Procedure, shortened: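 Vehicle-treated cultures served as reference for growth inhibition of compound-exposed mec2-1 yeast.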

[3] = NCI Yeast Anticancer Drug Screen. Data for the sgs1 mgt1 strain (AID 161);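 further: 0% = growth of cultures given vehicle only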; details: S. cerevisiae sgs1 mgt1 strain, active compounds read high
Procedure, shortened: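 Mutant yeast exposed to compound; growth scored against vehicle-only wells.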

[4] = NCI Yeast Anticancer Drug Screen. Data for the cln2 rad14 strain (AID 165);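 further: 0% = growth equal to vehicle treated cultures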; details: S. cerevisiae cln2 rad14 strain, active compounds read high
Procedure, shortened: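 Each compound was tested on cln2 rad14 yeast. Inhibition of growth was calculated against vehicle-exposed controls.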

[5] = NCI Yeast Anticancer Drug Screen. Data for the bub3 strain (AID 167); details: S. cerevisiae bub3 mutant strain, active compounds read high
Procedure, shortened: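 In this screen, a yeast mutant lacking normal mitotic checkpoint function is challenged with compound. Relative growth versus vehicle gives the inhibition value.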

[6] = NCI Yeast Anticancer Drug Screen. Data for the mlh1 rad18 strain (AID 175); details: S. cerevisiae mlh1 rad18 strain growth inhibition, active compounds read high
Procedure, shortened: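 Vehicle-treated cultures served as the reference for growth inhibition in a yeast strain carrying DNA damage repair alterations exposed to each compound.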

[7] = at 5.0 µM (retest, dose inferred, filed as 0.5)
[8] = at 50.0 µM (retest, dose inferred, filed as 5.0)

For `CCc1ccc(N(C(C)=O)C2=C(Cl)C(=O)c3ccccc3C2=O)cc1`, the growth inhibition [1, 7] was 99% (active), the growth inhibition [1, 8] was 99% (active) and the growth inhibition ([1]; at 50.0 µM) was 98.4% (active). The growth inhibition [2, 7] was 100% (active), the growth inhibition [2, 8] was 99% (active) and the growth inhibition ([2]; at 50.0 µM) was 91% (active). For the same molecule, the growth inhibition [3, 7] was 100% (active), the growth inhibition [3, 8] was 100% (active) and the growth inhibition ([3]; at 50.0 µM) was 99.2% (active). For the same molecule, the growth inhibition [4, 7] was 99% (active), the growth inhibition [4, 8] was 99% (active) and the growth inhibition ([4]; at 50.0 µM) was 77% (active). The growth inhibition [5, 7] was 99% (active), the growth inhibition [5, 8] was 100% (active) and the growth inhibition ([5]; at 50.0 µM) was 67.9%. For the same molecule, the growth inhibition [6, 7] was 100% (active), the growth inhibition [6, 8] was 99% (active) and the growth inhibition ([6]; at 50.0 µM) was 98.7% (active).

`O=C(NNc1ccccc1)C(O)C(=O)C(O)C(O)C(O)CO` (stereo not given) gave a growth inhibition [1, 7] of 1%, a growth inhibition [1, 8] of 27% and a growth inhibition ([1]; at 50.0 µM) of 9.45%. It also gave a growth inhibition [2, 7] of -1%, a growth inhibition [2, 8] of 8% and a growth inhibition ([2]; at 50.0 µM) of 21.9%. It also gave a growth inhibition [3, 7] of 9%, a growth inhibition [3, 8] of 6% and a growth inhibition ([3]; at 50.0 µM) of 61.8%. The growth inhibition [4, 7] was -2%, the growth inhibition [4, 8] was 14% and the growth inhibition ([4]; at 50.0 µM) was -14.1%. For the same molecule, the growth inhibition [5, 7] was 8%, the growth inhibition [5, 8] was 34% and the growth inhibition ([5]; at 50.0 µM) was 80% (active). For the same molecule, the growth inhibition [6, 7] was 5%, the growth inhibition [6, 8] was 28% and the growth inhibition ([6]; at 50.0 µM) was 75.2% (active).

For `CNC(=S)N/N=C(\C=N\NC(=S)NC)c1ccccc1`, the growth inhibition [1, 7] was 7%, the growth inhibition [1, 8] was 32% and the growth inhibition ([1]; at 50.0 µM) was 74.7% (active). It also gave a growth inhibition [2, 7] of -14%, a growth inhibition [2, 8] of 35% and a growth inhibition ([2]; at 50.0 µM) of 37%. For the same molecule, the growth inhibition [3, 7] was 3%, the growth inhibition [3, 8] was 37% and the growth inhibition ([3]; at 50.0 µM) was 82.4% (active). It also gave a growth inhibition [4, 7] of 9%, a growth inhibition [4, 8] of 30% and a growth inhibition ([4]; at 50.0 µM) of 37.8%. It also gave a growth inhibition [5, 7] of -1%, a growth inhibition [5, 8] of 25% and a growth inhibition ([5]; at 50.0 µM) of 59.5%. It also gave a growth inhibition [6, 7] of 0%, a growth inhibition [6, 8] of 44% and a growth inhibition ([6]; at 50.0 µM) of 66.8%.

With `O=C(C#CC(=O)[O][Sn]([c]1ccccc1)([c]1ccccc1)[c]1ccccc1)[O][Sn]([c]1ccccc1)([c]1ccccc1)[c]1ccccc1` the growth inhibition [1, 7] was 99% (active), the growth inhibition [1, 8] was 99% (active) and the growth inhibition ([1]; at 50.0 µM) was 99.1% (active). The growth inhibition [2, 7] was 100% (active), the growth inhibition [2, 8] was 99% (active) and the growth inhibition ([2]; at 50.0 µM) was 99.5% (active). For the same molecule, the growth inhibition [3, 7] was 100% (active), the growth inhibition [3, 8] was 99% (active) and the growth inhibition ([3]; at 50.0 µM) was 99.5% (active). For the same molecule, the growth inhibition [4, 7] was 99% (active), the growth inhibition [4, 8] was 99% (active) and the growth inhibition ([4]; at 50.0 µM) was 98.4% (active). For the same molecule, the growth inhibition [5, 7] was 99% (active), the growth inhibition [5, 8] was 99% (active) and the growth inhibition ([5]; at 50.0 µM) was 99% (active). For the same molecule, the growth inhibition [6, 7] was 99% (active), the growth inhibition [6, 8] was 99% (active) and the growth inhibition ([6]; at 50.0 µM) was 99.2% (active).

With `CC(=O)NNc1nc(C)c(C(=O)NNC(=O)C(=O)Nc2c(C)cccc2C(C)C)s1` the growth inhibition [1, 7] was 3%, the growth inhibition [1, 8] was 85% (active) and the growth inhibition ([1]; at 50.0 µM) was 43.1%. For the same molecule, the growth inhibition [2, 7] was 1%, the growth inhibition [2, 8] was 88% (active) and the growth inhibition ([2]; at 50.0 µM) was 33%. The growth inhibition [3, 7] was 6%, the growth inhibition [3, 8] was 89% (active) and the growth inhibition ([3]; at 50.0 µM) was 47%. The growth inhibition [4, 7] was 0%, the growth inhibition [4, 8] was 49% and the growth inhibition ([4]; at 50.0 µM) was 9%. For the same molecule, the growth inhibition [5, 7] was 4%, the growth inhibition [5, 8] was 87% (active) and the growth inhibition ([5]; at 50.0 µM) was 37.5%. The growth inhibition [6, 7] was -4%, the growth inhibition [6, 8] was 74% (active) and the growth inhibition ([6]; at 50.0 µM) was 44.1%.

In the case of `CC1CCC(C(O)(C(=O)O)C2CCC(C)CC2)CC1` (stereo not given), the growth inhibition [1, 7] is reported as 23%, the growth inhibition [1, 8] is reported as 30% and the growth inhibition ([1]; at 50.0 µM) is reported as 37.9%. For the same molecule, the growth inhibition [2, 7] was 26%, the growth inhibition [2, 8] was 39% and the growth inhibition ([2]; at 50.0 µM) was 19.3%. The growth inhibition [3, 7] was 34%, the growth inhibition [3, 8] was 61% and the growth inhibition ([3]; at 50.0 µM) was 10.2%. The growth inhibition [4, 7] was 78% (active), the growth inhibition [4, 8] was 57% and the growth inhibition ([4]; at 50.0 µM) was 47.6%. It also gave a growth inhibition [5, 7] of 25%, a growth inhibition [5, 8] of -73% and a growth inhibition ([5]; at 50.0 µM) of 49.1%. For the same molecule, the growth inhibition [6, 7] was 15%, the growth inhibition [6, 8] was 23% and the growth inhibition ([6]; at 50.0 µM) was 49.7%.

Molecule `CSc1nc2ccccc2s1` has a growth inhibition [1, 7] of -5%, a growth inhibition [1, 8] of 8% and a growth inhibition ([1]; at 50.0 µM) of 24.1%. It also gave a growth inhibition [2, 7] of -2%, a growth inhibition [2, 8] of 3% and a growth inhibition ([2]; at 50.0 µM) of 23.3%. The growth inhibition [3, 7] was -1%, the growth inhibition [3, 8] was 4% and the growth inhibition ([3]; at 50.0 µM) was -19.4%. It also gave a growth inhibition [4, 7] of 4%, a growth inhibition [4, 8] of 0% and a growth inhibition ([4]; at 50.0 µM) of 43.9%. It also gave a growth inhibition [5, 7] of -3%, a growth inhibition [5, 8] of -1% and a growth inhibition ([5]; at 50.0 µM) of -8.3%. It also gave a growth inhibition [6, 7] of -3%, a growth inhibition [6, 8] of 5% and a growth inhibition ([6]; at 50.0 µM) of 4.2%.

For `Cc1c(C2Cc3ccccc3N2C(=O)/C=C\C(=O)O)c2ccccc2n1C` (stereo not given), the growth inhibition [1, 7] was 33%, the growth inhibition [1, 8] was 32% and the growth inhibition ([1]; at 50.0 µM) was 74.8% (active). For the same molecule, the growth inhibition [2, 7] was 25%, the growth inhibition [2, 8] was 35% and the growth inhibition ([2]; at 50.0 µM) was 33.4%. It also gave a growth inhibition [3, 7] of 39%, a growth inhibition [3, 8] of 34% and a growth inhibition ([3]; at 50.0 µM) of 40.4%. For the same molecule, the growth inhibition [4, 7] was 31%, the growth inhibition [4, 8] was 35% and the growth inhibition ([4]; at 50.0 µM) was 53.5%. The growth inhibition [5, 7] was 38%, the growth inhibition [5, 8] was 38% and the growth inhibition ([5]; at 50.0 µM) was 32.6%. The growth inhibition [6, 7] was 42%, the growth inhibition [6, 8] was 35% and the growth inhibition ([6]; at 50.0 µM) was 22.4%.

In the case of `ClC1=CC(Cl)=C2N=C(C(Cl)(Cl)Cl)N=C3N=C(C(Cl)(Cl)Cl)N=C1N32`, the growth inhibition [1, 7] is reported as 29%, the growth inhibition [1, 8] is reported as 80% (active) and the growth inhibition ([1]; at 50.0 µM) is reported as 99.3% (active). For the same molecule, the growth inhibition [2, 7] was 4%, the growth inhibition [2, 8] was 88% (active) and the growth inhibition ([2]; at 50.0 µM) was 99.5% (active). For the same molecule, the growth inhibition [3, 7] was 44%, the growth inhibition [3, 8] was 85% (active) and the growth inhibition ([3]; at 50.0 µM) was 99.2% (active). The growth inhibition [4, 7] was 12%, the growth inhibition [4, 8] was 57% and the growth inhibition ([4]; at 50.0 µM) was 99% (active). For the same molecule, the growth inhibition [5, 7] was 21%, the growth inhibition [5, 8] was 94% (active) and the growth inhibition ([5]; at 50.0 µM) was 99.3% (active). For the same molecule, the growth inhibition [6, 7] was 36%, the growth inhibition [6, 8] was 86% (active) and the growth inhibition ([6]; at 50.0 µM) was 99% (active).

For `O=C1C=CC(=O)C2C1Cc1ccccc1C2c1ccccc1` (stereo not given), the growth inhibition [1, 7] was 15%, the growth inhibition [1, 8] was 97% (active) and the growth inhibition ([1]; at 50.0 µM) was 98.8% (active). For the same molecule, the growth inhibition [2, 7] was 26%, the growth inhibition [2, 8] was 98% (active) and the growth inhibition ([2]; at 50.0 µM) was 99.3% (active). The growth inhibition [3, 7] was 58%, the growth inhibition [3, 8] was 98% (active) and the growth inhibition ([3]; at 50.0 µM) was 99% (active). For the same molecule, the growth inhibition [4, 7] was 9%, the growth inhibition [4, 8] was 92% (active) and the growth inhibition ([4]; at 50.0 µM) was 98.8% (active). The growth inhibition [5, 7] was 14%, the growth inhibition [5, 8] was 98% (active) and the growth inhibition ([5]; at 50.0 µM) was 98.8% (active). For the same molecule, the growth inhibition [6, 7] was 23%, the growth inhibition [6, 8] was 98% (active) and the growth inhibition ([6]; at 50.0 µM) was 98.5% (active).
